Test results published in publication PMC12136788.
Positions count from the first letter of the chain named. In all, about 24,000 sequences were measured (“enrichment r”: median about 0.99, highest 2% from about 3.7 on). This is one part of a sample in which the highest values are shown more often than they occur.

T1: UNK ZnF1-3 (human, UniProt Q9C0B0 31-174)
T1 sequence: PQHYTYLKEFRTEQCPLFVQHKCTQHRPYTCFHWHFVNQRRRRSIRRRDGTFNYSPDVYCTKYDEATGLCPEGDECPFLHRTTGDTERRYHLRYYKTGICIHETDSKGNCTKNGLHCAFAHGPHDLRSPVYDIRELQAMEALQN

B1: chr3:139078181:139078182:-_ENSG00000184432_ENST00000507777|hu_mus|FALSE|FALSE (ssRNA)
RNA: GGGAGUUCUACAGUCCGACGAUCCUGACUGGGUAAGUAAGUUCGGGCCAGGAAGGCAGCUUCUGGGAGUCUUCCUGUUCUGAUCAAGAGCUCUAGGCAAGCAUCAAGCUUGCCCUGUAAAAAAUAGCUCAUGAAUGCCACGUUCAACAGAGGAUUGAGCAUCA
B2: chr16:45382771:45382772:-_ENSMUSG00000022661_ENSMUST00000163230|mus_mus|mus_mus_mus_hu_True|18_68 (ssRNA)
RNA: GGGAGUUCUACAGUCCGACGAUCCUGGGUCAUGUUAUAAGACAAAUGGACAGGGAGGGCAUGCUUCUGUAAAGAUGUGAGCUAUUGUCUAAGACUAACAAUAUUUAUCUAGCUAUAUAAAAAUAAGAAAUGAAUAAGUUAAGACAACAGAGGAUUGAGCAUCA
B3: chr8:35894604:35894605:-_ENSMUSG00000031529_ENSMUST00000033929|mus_hu|FALSE|FALSE (ssRNA)
RNA: GGGAGUUCUACAGUCCGACGAUCCUAUAGCAAUGCUUUAUAGAAGACAAACAGCUUAUUUCUAGGCUGUCAGGGACUUCUAGAAUAUUGAUGUUGUUAUUAGAAACAAUCCUCUGUAAUCCAGUCCCAGGUUGAAAUCUGAUCCAACAGAGGAUUGAGCAUCA
B4: chr16:45382771:45382772:-_ENSMUSG00000022661_ENSMUST00000163230|mus_mus|mus_mus_mus_hu_True|38_68 (ssRNA)
RNA: B2 RNA with U105G, A106C, U117A, A121U, U123A, A124G, A125U, G126U
B5: chr1:151039735:151039736:+_ENSG00000213190_ENST00000368921|hu_mus|FALSE|FALSE (ssRNA)
RNA: GGGAGUUCUACAGUCCGACGAUCCCCAGGCCUUCCAGCUCCGACAGAUCCAGUUCUGGGAUGGGCAUCCUCCAGAAAAGAAAGGAGCUGUACUGGCUACUUACAGGGUCCCUCAUGAUCCCCUGUUAGCAAUGAAUGACUAGGCAACAGAGGAUUGAGCAUCA
B6: chr7:19156472:19156473:-_ENSG00000122691_ENST00000242261|hu_mus|FALSE|FALSE (ssRNA)
RNA: GGGAGUUCUACAGUCCGACGAUCGCUGCAGCUUGCCAUCUUGGAGUCCAGCUCGUCGCUCUGCAGGACCUGGUACAGGAAGUCGAUGUACCUGGCCGCCAGUUUGAGGGUCUGAAUCUUGCUCAGCUUGUCCGAGGGCAGCGUCAACAGAGGAUUGAGCAUCA
B7: chr12:39756943:39756944:-_ENSG00000139116_ENST00000544797|hu_mus|hu_hu_hu_mus_False|28_58 (ssRNA)
RNA: GGGAGUUCUACAGUCCGACGAUCGGUUUGGCUGUUACCCCCAAGGGAAUCCUGCAAGAGUCUUGUCAGCUUAGAGUCUCUAUAGGGGACAUGGGUGGCUCUCUUGCUCUUGUCUCCCAAGGCGCUGAUUACAUUCCCAAGAGCCAACAGAGGAUUGAGCAUCA
B8: chr8:95500983:95500984:-_ENSG00000164944_ENST00000437199|hu_hu|hu_hu_hu_mus_True|8_88 (ssRNA)
RNA: GGGAGUUCUACAGUCCGACGAUCAGAACACAUCUAUCGAGUAAAGGGAGCGUACAUACGGCCUCUACCACUGCCUCCACUAACAAACUUUCCUCUCGAGCCUCCACUGCCGCUAUUUGUACUAGCCCCAGGAAGGUCCAGGCCCAACAGAGGAUUGAGCAUCA
B9: chr17:90989275:90989276:-_ENSMUSG00000024109_ENSMUST00000160844|mus_mus|motif|central (ssRNA)
RNA: GGGAGUUCUACAGUCCGACGAUCAGAUGUUGUCUUGAAUUGGAAAAAUAGAUGCAUAGAGGUGUAGGCUUGCAAUGUAGCGGAGGCAACAUAGCUCGAUUUGGUCUUGAAGGUGACAGGAUCUGCGAUGAUGUUCCUGAAUCCCAACAGAGGAUUGAGCAUCA
B10: chrX:103214973:103214974:+_ENSMUSG00000031231_ENSMUST00000033582|mus_hu|FALSE|FALSE (ssRNA)
RNA: GGGAGUUCUACAGUCCGACGAUCAACAAUACAGAAAGUGGCUCCACUAGCUAAUACAGCAUUACCGUAUUUGUCAUGAAAAUCAGGUGUACGUUUCUGGUGGCUCUGCCUUGCCAUUGUUUGCUGAAUGCUUCGAACUUGGAGCAACAGAGGAUUGAGCAUCA
B11: chr2:35989780:35989781:-_ENSMUSG00000026889_ENSMUST00000028251|mus_hu|FALSE|FALSE (ssRNA)
RNA: GGGAGUUCUACAGUCCGACGAUCGCAUUCUCCAGGGGAAGAGUUUUGGUUUCUGCUUCCAUCAAUGUCUAUGAAAUACUCGUGGCCUCGGCGUGGUGCUCUCAGCUCAUGCCCGGAAACCAGGUCCCGACGCCGCGGUCAGACCAACAGAGGAUUGAGCAUCA
B12: 37444673_37445709_2339_CDS_ENSMUSG00000026113_ENSMUST00000027287|mouse|control|control (ssRNA)
RNA: GGGAGUUCUACAGUCCGACGAUCGUAGAGCUGCCGCAGGAAGCCACCGUCGUGCAGGCAGUUCCUCAGCUUGAUGAUAAAGCCACAGAUGAGGGCUGUCAGGGUUUGGCAGAAGACGACGUCACGGCGAUACUGCAGGCUGAGCAACAGAGGAUUGAGCAUCA
B13: chr5:106037793:106037794:+_ENSMUSG00000054720_ENSMUST00000067924|mus_mus|FALSE|FALSE (ssRNA)
RNA: GGGAGUUCUACAGUCCGACGAUCUGUUGUCUUGUGUGGAAAAGGAAAAAAAAAUAAUAUAGGAAAGGCAUUAGGACUACCUAAUUCUUUAUAUUGUAUUUGGUAGAAGCAUGUUUCAGUCAUACUCUGAUGAAAAAUAAGUUACAACAGAGGAUUGAGCAUCA
B14: chr11:9308113:9308114:-_ENSG00000166471_ENST00000528080|hu_hu|motif|central (ssRNA)
RNA: GGGAGUUCUACAGUCCGACGAUCAUUAGGCAGAAAUGGUGUUAUUCUCAAAAAUAUAAUGUAGUUAAUGAGAUGUUCUCGGUGACGUUCAACCUGCUGUGACCAUUUUACUGCUUUCUCUGUUAGGUAUUUGUAUACAACUGGCAACAGAGGAUUGAGCAUCA
B15: chr14:46222469:46222470:-_ENSMUSG00000037697_ENSMUST00000051310|mus_hu|FALSE|FALSE (ssRNA)
RNA: GGGAGUUCUACAGUCCGACGAUCAUUCUCUGAAACUGAGGUAGGUUCUUUAGCUGGGUUGAGAAAGCUUGGCUUCAUAUGUUCAUAAGGUAAAGGAUUUGAAGUAUUGUACCAGUGGAUCUGGACAGGUGAAAUGUUGCUGUACAACAGAGGAUUGAGCAUCA
B16: 57185256_57189016_303_CDS_ENSG00000146143_ENST00000607273|human|control|control (ssRNA)
RNA: GGGAGUUCUACAGUCCGACGAUCUUCAUCUUCUAAGUUUUCUCUGUAGGAAAACUUGAGCUUCCGAAGCUCACUCUCCAACUUACUCUGGUAUUGUUCAGUUCCUUUCACAUAGCUCACUCCAAGAUUUUCAACUGAUUUUAACAACAGAGGAUUGAGCAUCA
B17: chr5:106037793:106037794:+_ENSMUSG00000054720_ENSMUST00000067924|mus_hu|motif|central (ssRNA)
RNA: GGGAGUUCUACAGUCCGACGAUCCUUUGUGUACAUUUUGUGUGAAAAGGAAAAAAAAAUAGGAAAGGCAUUAAGACGGCCGGAUUAUUUAUACUGUAUUUGGUAGAAGCGUGUUUCAGUCAAACUUUAACGAAAAAUAAGUUACAACAGAGGAUUGAGCAUCA
B18: chr5:106037793:106037794:+_ENSMUSG00000054720_ENSMUST00000067924|mus_mus|motif|central (ssRNA)
RNA: B13 RNA with U77G, A78G, U81G, A82G
B19: chr21:32491406:32491407:-_ENSG00000156299_ENST00000286827|hu_hu|motif|central (ssRNA)
RNA: GGGAGUUCUACAGUCCGACGAUCCAUAGUAUUUUAAACCCUUCUUAGGAAGUGGACAUUGUGACAUGGGAAAAGAAAAAGCGGUAAACCUUUUUUUAAAAAAAAAAAAAAAAUUGAAAGUGCUAUAACUUGUUUUUCUUCUUACAACAGAGGAUUGAGCAUCA
B20: chrX:119742084:119742085:+_ENSG00000232119_ENST00000371317|hu_hu|FALSE|FALSE (ssRNA)
RNA: GGGAGUUCUACAGUCCGACGAUCAAAAGGAUAUUUGUGAAGUAAUCUUAGGGUUGGAUAAAAAGGCCCUUCUCUUUGUCUAAAAAAGAGUAAUUCUCCAUUUACUGUAAGGAUUUCUAUAUGUUCAUGGCAUCGGACUAUUUUCAACAGAGGAUUGAGCAUCA

molecular target: T1, UNK ZnF1-3; assay: nsRBNS (natural sequence RNA bind-n-seq); RBNS binding buffer (assumed for nsRBNS): 25 mM Tris pH 7.5, 150 mM KCl, 3 mM MgCl2, 0.01% Triton X-100, 500 ug/ml BSA, 20 U/ml SUPERase-In, 4 C; UNK is unkempt and MSI1 is Musashi-1; names of the RNAs are library labels; protein concentration not given here; high values mean tight binding

Going from B1 to B2, the binding signal rises from 0.848 enrichment R to 5.64 enrichment R.

Going from B3 to B4, the binding signal rises from 0.4 enrichment R to 9.94 enrichment R.

First: B5
Second: B6
The binding signal of the first is higher: 1.11 enrichment R for the first, 0.84 enrichment R for the second.

First: B7
Second: B8
The binding signal of the first is lower: 0.774 enrichment R for the first, 1.68 enrichment R for the second.

First: B9
Second: B10
The binding signal of the first is higher: 1.21 enrichment R for the first, 1.13 enrichment R for the second.

Going from B11 to B12, the binding signal rises from 0.583 enrichment R to 1.01 enrichment R.

First: B13
Second: B14
The binding signal of the first is higher: 4.57 enrichment R for the first, 1.85 enrichment R for the second.

Going from B15 to B16, the binding signal falls from 1.5 enrichment R to 0.6 enrichment R.

Going from B17 to B18, the binding signal rises from 3.77 enrichment R to 5.1 enrichment R.

Going from B19 to B20, the binding signal falls from 1.34 enrichment R to 0.455 enrichment R.
